Only some compounds are listed: those with a hit (about 4.3% of all), similar ones and a draw of the others.
CR mimetic SO = lowers age-related superoxide in aged yeast cells; S. cerevisiae aged cells, superoxide DHE fluorescence; hits give low values; superoxide response (% of plate mean), % at 10 µM; 0.18% of 330,000 active; AID 2690;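 active = superoxide response under a set limit, about three screen SD below normal, cut at about 65% in these data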;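 also: yeast aged for seven days with compound at 30 °C before DHE staining; 100% = average MFI of all compound-treated wells on the plate with controls excluded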
NALP1 inh = blocks the NALP1 inflammasome reconstituted in yeast; AID 2071; S. cerevisiae NALP1/ASC/caspase-1 growth, X-gal OD620, 72 h; inhibition, % at 10 µM; 0.61% of 280,000 active; in the data active = inhibition mostly above about 24%, no sharp cut-off; inactive = mostly below about 32%
UBC13 polyUb = human UBC13 polyubiquitination inhibition; 0.47% of 330,000 active; inhibition, % at 20 µM; UBC13 polyubiquitin chain formation, TR-FRET; P61088; in the data active = inhibition above about 45%, passing the limit was not always enough
Target sequence (P61088 whole entry, looked up): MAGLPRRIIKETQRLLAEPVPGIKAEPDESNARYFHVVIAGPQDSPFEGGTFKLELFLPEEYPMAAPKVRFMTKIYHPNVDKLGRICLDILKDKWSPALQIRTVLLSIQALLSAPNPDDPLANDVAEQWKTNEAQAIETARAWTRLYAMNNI
dFosB act = activators of mouse delta FosB homodimer; activation, % at 25 µM; AID 493131; 0.99% of 340,000 active; purified delta FosB, TAMRA-CDK5 oligo fluorescence polarization; percent of positive-control signal above neutral wells; P13346;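 active = mean activation above about 17%, with every replicate also reaching it, limit read from the data, passing the limit was not always enough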
Target sequence (P13346 whole entry, looked up): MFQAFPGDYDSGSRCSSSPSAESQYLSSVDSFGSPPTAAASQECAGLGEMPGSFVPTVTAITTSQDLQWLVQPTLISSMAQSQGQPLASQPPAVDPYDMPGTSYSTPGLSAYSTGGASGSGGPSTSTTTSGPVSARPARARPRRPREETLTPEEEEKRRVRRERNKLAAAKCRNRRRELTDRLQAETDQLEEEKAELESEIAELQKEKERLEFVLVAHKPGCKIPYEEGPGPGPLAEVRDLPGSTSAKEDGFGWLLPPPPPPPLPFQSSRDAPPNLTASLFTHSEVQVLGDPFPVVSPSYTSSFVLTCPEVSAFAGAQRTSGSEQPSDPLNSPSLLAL
GRIN3A LBD mod = NR3A (human) ligand-binding domain modulation; AID 1259313; NR3A LBD differential scanning fluorimetry, Tm shift; 0% = protein alone, 100% = glycine-bound protein; Tm shift relative to glycine control, % at 25 µM; 2.5% of 340,000 active;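 active = melting temperature shift of at least 10% of the positive control shift, at one fixed dose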
* hit, by the source's call; / = no result shown.

SMILES | CR mimetic SO | NALP1 inh | UBC13 polyUb | dFosB act | GRIN3A LBD mod
COc1ccc(OCCCCc2c(C)n[nH]c2C)cc1 | 95 | / | 11 | -8 | -2
CC(C)=CCc1c(O)ccc(C(=O)Cc2ccccc2)c1O | 94 | 21 | 8 | -8 | 18*
O=C(Cc1ccccc1)Nc1ccc(NC(=O)c2ccco2)cc1 | 92 | 19 | 2 | 5 | -12
O=C(N/N=C/c1c[nH]c2ccccc12)c1ccc(Br)cc1 | 101 | -6 | 10 | -6 | 30*
COCCN(C(=O)COC(=O)CSc1ccccc1)c1c(N)n(Cc2ccccc2)c(=O)[nH]c1=O | 87 | / | -9 | -11 | 0
CN(C)CCCNC(=O)c1ccccn1 | 92 | -7 | 5 | 2 | -1
COc1ccc(NC(=O)[C@H](C)NC(=O)C2CCN(S(=O)(=O)c3ccc(C)cc3)CC2)cc1OC | 98 | 21 | -11 | -2 | -1
CC(=O)Nc1ccc(Nc2cc(C(C)C)nc3c(-c4ccccc4)c(C)nn23)cc1 | 84 | 18 | 21 | 3 | 17*
O=C(NCC1COc2ccccc2O1)c1cccc(S(=O)(=O)NCc2ccccc2)c1 (configuration not stated) | 108 | / | 3 | -8 | -4
COc1ccc(NS(=O)(=O)c2cc(NC(=O)CNC(=O)c3ccc(C)s3)ccc2Cl)cc1 | 109 | 26 | -6 | 2 | 5
O=C(O)CCNC(=O)CCCn1nnc2ccccc2c1=O | 103 | 5 | -6 | 2 | -1
CC(Oc1ccc(C(=O)c2ccc(F)cc2)cc1)C(=O)N1CCOCC1 (configuration not stated) | 86 | / | -5 | -3 | 0
O=CNC1(c2ccccc2)CCCCC1 | / | / | / | -4 | -2
Cc1ccc(S(=O)(=O)N2CCCCC2)cc1NC(=O)COC(=O)C1CC2C=CC1C2 (configuration not stated) | 111 | 35 | 5 | -2 | 10*
CCc1ccc(-c2cc(N)n(-c3ccccc3)n2)cc1 | / | 13 | / | -1 | 3
NS(=O)(=O)c1ccc(CCNC(=O)C2CCN(S(=O)(=O)c3ccc(Br)s3)CC2)cc1 | 96 | 12 | 1 | -6 | 13*
Nc1ccc(C(=O)c2cccs2)cc1[N+](=O)[O-] | 101 | 8 | -11 | 1 | -24
CCOC(=O)N1CCN(C(=O)c2ccc(OCC)c(OCC)c2)CC1 | 107 | 8 | 2 | -2 | 10*
N#Cc1c(NC(=O)Cn2c(=O)oc3ccccc32)oc(-c2ccccc2)c1-c1ccccc1 | 116 | 25 | 2 | -16 | 11*
C/C(=N/Nc1ccc(C(=O)c2c(C)cc3ccccn23)cc1[N+](=O)[O-])c1ccc(O)cc1 | / | / | / | -4 | 11*
CNC(=O)c1c(NC(=O)c2ccc(N3C(=O)CCC3=O)cc2)sc2c1CCCC2 | 112 | -4 | -2 | -7 | -1
Cc1cccc(C2=NN(c3ccccc3)[C@@H](C(=O)N3CCOC3=O)[C@@H]2C)c1 | 91 | / | / | 1 | -2
O=C1OCCN1C(=O)[C@H]1[C@H](c2ccc(Cl)cc2)C(c2ccc(F)cc2)=NN1c1ccc(Br)cc1 | 94 | / | / | -12 | 18*
CCOC(=O)c1sc(NC(=O)c2cc(-c3ccccc3C)nc3ccccc23)c(C#N)c1C | 98 | 20 | -28 | -8 | 24*
O=C(Cn1cnc2c(nnn2Cc2ccccc2F)c1=O)OCc1ccccc1 | 103 | 26* | 12 | -1 | -4
SMILES | CR mimetic SO | NALP1 inh | UBC13 polyUb | dFosB act | GRIN3A LBD mod
O=C(Nc1ccccc1)c1nc[nH]c1C(=O)NCCN(CCNC(=O)c1[nH]cnc1C(=O)Nc1ccccc1)CCNC(=O)c1[nH]cnc1C(=O)Nc1ccccc1 | 91 | / | -7 | 3 | 13*
Cc1cccc(-c2cnn(-c3ccccc3)c2N)c1 | 115 | 28 | -1 | 1 | 0
O=C(Nc1ccc(Cl)cc1)N[C@@H]1c2c(ccc3ccccc23)OC[C@@H]1CO | 106 | 18 | 0 | 12 | 26*
C#CCOCCOCCOCCNc1nc(N2CCN(C(=O)[C@H](CCC(=O)O)n3cc(C(N)[C@H](C)CC)nn3)CC2)nc(N2CCN(C(=O)[C@H](Cc3cc4ccccc4[nH]3)n3cc(C(N)[C@H](C)CC)nn3)CC2)n1 (some centres not stated) | 95 | 7 | 7 | / | /
COC(=O)c1sccc1NC(=O)Cc1ccc(Br)cc1 | 77 | 22 | 17 | -5 | 12*
CCOC(=O)c1ccc(N=C2NC(=O)CS2)cc1 | 87 | 17 | 0 | -3 | -1
COc1cc2c(c(OC)c1CC=C(C)C)C[C@H](c1ccc(O)cc1O)CO2 | 96 | / | 15 | 7 | 19*
Cc1ccc(NC(=S)NC(=O)Cc2ccccc2)c(O)c1 | 102 | -8 | -1 | -5 | -2
COc1ccccc1-c1cnn2c(NCc3ccccc3)cc(C)nc12 | 111 | 30 | -3 | -7 | 10*
COc1ccc(/C=C(\C#N)c2nc3ccc(C)cc3[nH]2)cc1Oc1ccc(C(F)(F)F)cc1[N+](=O)[O-] | 98 | 14 | -30 | -9 | 18*
COc1ccccc1N1CCN(CC(=O)Nc2sccc2C#N)CC1 | 102 | 15 | -3 | -4 | -1
Nc1nnc(SCC(=O)NNC(=O)c2ccc(F)cc2)s1 | 94 | / | -4 | 0 | -1
Cn1ccnc1SCC(=O)NC1(C#N)CCCCC1 | 92 | / | 2 | 3 | /
Cc1ccc(-c2csc(NC(=S)NC(=O)/C=C/c3ccco3)n2)cc1 | 97 | 5 | -16 | 0 | 17*
O=C(Nc1cccc(F)c1)c1ccccc1 | 99 | 2 | 4 | -8 | -30
CCCc1cc(C(=O)Nc2cccc(Cl)c2)no1 | 80 | 46 | 9 | -5 | 13*
COc1ccc(C)cc1NC(=O)n1ncc2cc(Cl)ccc21 | 104 | 18 | -2 | -2 | -1
CC(C)(C)c1cc2cccnc2n1Cc1cccc(Cl)c1 | 97 | 46* | -5 | -5 | -1
CC12COC3(C(=O)Nc4ccc(Cl)cc4)CC1CCC32C (configuration not stated) | 98 | 40 | 0 | -8 | -2
COCCNS(=O)(=O)c1cccn1-c1ncc(C(F)(F)F)cc1Cl | 98 | 40* | 6 | -5 | 0
CC(=O)Oc1ccc(-c2csc(Nc3ccc(Cl)cn3)n2)cc1 | 105 | 0 | 5 | -5 | 32*
O=C(O)c1ccc2c(c1)-c1cc(C(=O)O)ccc1S2(=O)=O | 70 | 7 | -3 | -2 | -2
CCCn1c(=S)[nH]c2cc(C(=O)NCC3CCCO3)ccc2c1=O (configuration not stated) | 96 | 5 | 10 | 3 | 3
Cc1ccc2nc(NC(=O)c3ccc(Br)o3)sc2c1 | 108 | 16 | -5 | 5 | 18*
COCCCN1C(=O)c2ccc(C(=O)OCC(=O)N(CCC#N)c3cc(C)cc(C)c3)cc2C1=O | 90 | / | 2 | -5 | -1
O=C(NC(=S)Nc1ccccn1)c1ccc([N+](=O)[O-])cc1 | 89 | 23 | -5 | -6 | 11*

Screens: PubChem BioAssay, several laboratories
